Test [1] in a line: qHTS assay to identify small molecule agonists of the estrogen related receptor signaling pathway with the pleiotropic PPARgamma coactivator (PGC) from Tox21 10K library (AID 1224842). Also: nearly all actives have a fitted effect of over 15% in size. In outline: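 PGC/ERR reporter cells (NTP line) were seeded 2,000 per well, rested 6 h at 37 C/5% CO2, then pin-dosed with compounds in DMSO for 18 h at 37 C; luciferase read by One-Glo luminescence after 30 min at room temperature.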

The nature of test [2]: qHTS assay to identify small molecule agonists of the estrogen related receptor (ERR) signaling pathway from Tox21 library (AID 1224849; calls by dose curve; also: nearly all actives have a fitted effect of over 15% in size). The settings on record: ERR reporter cell line, ONE-Glo luciferase, 18 h; at 92.4 µM (top of the series) unless noted. The essentials:
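ERR reporter cell line (NTP) seeded, rested 6 h at 37 C/5% CO2, then pinned with Tox21 compounds in DMSO. After 18 h at 37 C, ONE-Glo luciferase luminescence was read following 30 min at room temperature.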

Test [3] can be described thus: A CellTox Green Cytotoxicity Assay to monitor cytotoxicity in HEK293 cells - 0 hour (AID 1224869). Also: nearly all actives have a fitted effect of over 50% in size. The essentials: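 HEK293 cells premixed with CellTox Green dye were seeded at 600 cells/well and left 5 h at 37 C/5% CO2 before pin transfer of 23 nL compound in DMSO. Fluorescence from dye bound to dead-cell DNA was read during 40 h treatment.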
Test [4] is described as follows: A CellTox Green Cytotoxicity Assay to monitor cytotoxicity in HepG2 cells - 0 hour (AID 1224882). Also: nearly all actives have a fitted effect of over 35% in size. In outline:
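HepG2 cells were seeded together with the CellTox Green dye at 600 cells/well, left 5 h at 37 C/5% CO2, then given compounds in DMSO. Fluorescence from dye bound to dead-cell DNA was read repeatedly over 40 h of treatment at 37 C.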

Test [5] can be described thus: qHTS assay to identify small molecule HDAC inhibitors (AID 1259364). Also: top concentration of the series differs between compounds; nearly all actives have a fitted effect of over 45% in size. The essentials: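 Wild-type HCT-116 cells were plated overnight, exposed to compounds for 2 h at 37 °C, then given HDAC-Glo class I/II luminogenic reagent for 30 min at room temperature before luminescence was read.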
Test [6] can be described thus: qHTS assay to identify small molecule agonists of the sonic hedgehog signaling (Shh) pathway (AID 1259368; calls by dose curve; also: nearly all actives have a fitted effect of over 15% in size). The essentials:
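NIH/3T3-derived 3T3Gli1-Luc cells carrying a stably integrated Gli1 response element–firefly luciferase reporter were plated, left 4 hr at 37 C, then given compounds in DMSO for 24 hr. Luminescence was read 30 min after adding luciferase reagent.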
Background: In qHTS, concentration-response curves come from the screen itself.

A short description of test [7]: Caspase-3/7 induction in HepG2 cells by small molecules, qHTS assay (AID 1346978). Also: nearly all actives have a fitted effect of over 15% in size. In outline:
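Wild-type HepG2 cells (2,000/well) were settled 5 h at 37 C, 5% CO2, then exposed to compounds in DMSO for 17 h. Caspase-3/7 activity was read by luminescence 30 min after adding Caspase-Glo 3/7 reagent at room temperature.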

Test [8] in a line: Caspase-3/7 induction in CHO-K1 cells by small molecules, qHTS assay (AID 1346980). Also: nearly all actives have a fitted effect of over 15% in size. The essentials:
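Wild-type cells were seeded at 1,500 per well and settled 5 hr at 37 C, 5% CO2, then exposed to DMSO-dissolved compounds for 17 hr. Caspase-Glo 3/7 reagent was added, and luminescence was read after 30min at room temperature.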

Test [9] addresses Acetylcholinesterase (Homo sapiens) (UniProt P22303). Description: Acetylcholinesterase (AChE) small molecule antagonists: colormetric cell-based qHTS assay (AID 1347395; calls by dose curve; also: nearly all actives have a fitted effect of over 30% in size). The essentials:
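After overnight attachment at 37 C, SH-SY5Y cells get 30 min compound exposure; detection cocktail (acetylthiocholine, DTNB) then incubates 90 min at 37 C, and absorbance reflects AChE-generated thiocholine.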

Test [10] shares this target. In words: Acetylcholinesterase (AChE) small molecule antagonists: enzyme-based qHTS assay (AID 1347397; calls by dose curve; also: nearly all actives have a fitted effect of over 55% in size; also: potency is read from the fitted curve at half-maximal effect). The following applies: Potency: AChE enzyme activity inhibition; outcome: AChE enzyme activity inhibition. In outline: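 Recombinant human AChE, dispensed at 50 mU/mL, was preincubated with Tox21 10K compounds or DMSO vehicle for 30 min at room temperature. DTNB plus acetylthiocholine was then added, and thiocholine was measured colorimetrically after a further 10 min.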

The target is the same in test [11]. In words: Acetylcholinesterase (AChE) small molecule antagonists: fluorescence cell-based qHTS assay (AID 1347398; calls by dose curve; also: nearly all actives have a fitted effect of over 50% in size). The settings on record: Potency: AChE activity; outcome: AChE activity. The essentials:
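Human SH-SY5Y cells were plated overnight at 37 C, exposed to compound for 30 min at 37 C, 5% CO2, then given acetylthiocholine plus Thiolite Green for 40 min at room temperature; thiocholine fluorescence (Ex/Em 490/520 nm) reports endogenous AChE activity.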

For test [12] the target is unchanged. In words: Acetylcholinesterase (AChE) small molecule antagonists: enzyme-based qHTS assay with human liver microsomes (AID 1347399; calls by dose curve; also: nearly all actives have a fitted effect of over 60% in size). The settings on record: Potency: qHTS inhibition; outcome: qHTS inhibition. In outline:
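Recombinant human AChE (50 mU/mL in the enzyme mix) and human liver microsomes (0.25 mg/mL final) were preincubated with compound and NADPH (0.25 mg/mL final) for 30 min at 37 C. Acetylthiocholine/DTNB was then added; thiocholine was read colorimetrically after 10 min at room temperature.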

The target of the next test is Aromatase (Homo sapiens) (UniProt P11511). In words: qHTS assay to identify aromatase inhibitors (AID 743083). Also: nearly all actives have a fitted effect of over 55% in size. Also: potency is read from the fitted curve at half-maximal effect.
Sequence of Aromatase (Homo sapiens) (P11511 whole entry, looked up): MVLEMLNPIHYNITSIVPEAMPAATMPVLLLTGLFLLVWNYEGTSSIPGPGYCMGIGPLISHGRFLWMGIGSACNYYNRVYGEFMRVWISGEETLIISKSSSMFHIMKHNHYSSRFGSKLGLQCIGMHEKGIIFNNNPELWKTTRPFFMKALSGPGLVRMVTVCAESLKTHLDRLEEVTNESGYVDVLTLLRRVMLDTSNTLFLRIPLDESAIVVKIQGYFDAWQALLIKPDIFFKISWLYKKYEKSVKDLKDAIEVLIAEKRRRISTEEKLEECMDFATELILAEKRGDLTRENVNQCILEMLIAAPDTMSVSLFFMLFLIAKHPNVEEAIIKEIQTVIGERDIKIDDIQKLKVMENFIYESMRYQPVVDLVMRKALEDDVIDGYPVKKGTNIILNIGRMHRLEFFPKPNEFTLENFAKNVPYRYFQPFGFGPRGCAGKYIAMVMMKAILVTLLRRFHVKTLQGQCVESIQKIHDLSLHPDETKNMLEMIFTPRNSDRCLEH
The target in test [13] is Aryl hydrocarbon receptor (Homo sapiens) (UniProt P35869). Description: qHTS assay to identify small molecule that activate the aryl hydrocarbon receptor (AhR) signaling pathway (AID 743085). Also: nearly all actives have a fitted effect of over 15% in size. Also: potency is read from the fitted curve at half-maximal effect.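 As to activation: HG2L7.5c1 human HepG2 liver cells with stably integrated DRE-driven firefly reporter.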 The essentials: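 Stably transfected human liver carcinoma cells (HG2L7.5c1; 20 DRE-firefly luciferase) were incubated 5 h, dosed, and kept 24 h at 37C. Agonism was scored from increased luciferase luminescence.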
Sequence of Aryl hydrocarbon receptor (Homo sapiens) (P35869 whole entry, looked up): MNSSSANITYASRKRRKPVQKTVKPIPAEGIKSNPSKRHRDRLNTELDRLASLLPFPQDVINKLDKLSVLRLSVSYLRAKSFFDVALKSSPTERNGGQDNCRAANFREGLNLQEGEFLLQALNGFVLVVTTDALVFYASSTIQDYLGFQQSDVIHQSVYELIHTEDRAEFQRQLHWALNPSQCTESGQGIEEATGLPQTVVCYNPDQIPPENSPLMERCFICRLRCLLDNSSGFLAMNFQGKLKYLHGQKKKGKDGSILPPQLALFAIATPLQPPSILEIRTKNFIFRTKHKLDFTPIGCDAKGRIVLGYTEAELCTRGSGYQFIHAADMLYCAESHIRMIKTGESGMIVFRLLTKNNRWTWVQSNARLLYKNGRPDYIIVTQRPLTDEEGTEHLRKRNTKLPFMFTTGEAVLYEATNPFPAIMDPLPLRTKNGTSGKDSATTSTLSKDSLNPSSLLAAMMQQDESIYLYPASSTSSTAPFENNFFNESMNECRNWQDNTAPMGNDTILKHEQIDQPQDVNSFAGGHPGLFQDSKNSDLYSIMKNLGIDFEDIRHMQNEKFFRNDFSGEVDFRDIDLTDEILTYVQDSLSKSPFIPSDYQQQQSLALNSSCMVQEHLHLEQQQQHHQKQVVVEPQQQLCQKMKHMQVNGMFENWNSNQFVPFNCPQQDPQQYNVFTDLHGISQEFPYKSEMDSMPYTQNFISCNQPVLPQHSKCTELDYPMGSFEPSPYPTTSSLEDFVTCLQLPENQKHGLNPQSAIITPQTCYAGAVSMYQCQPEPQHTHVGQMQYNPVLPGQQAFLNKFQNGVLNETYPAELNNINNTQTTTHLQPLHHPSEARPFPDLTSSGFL

Test [14] in a line: qHTS assay to identify small molecule antagonists of the retinoic acid receptor (RAR) signaling pathway (AID 1159552; also: nearly all actives have a fitted effect of over 50% in size; also: potency is read from the fitted curve at half-maximal effect). In outline: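 Test chemicals and DMSO controls were pin-transferred onto C3RL4 cells a day after seeding; retinol (1 uM final) followed at once. Luminescent reporter output was quantified after 6 hr of co-incubation and 30 min with detection reagent.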

Where “and” joins values, the source holds several entries; their conditions need not be identical. Equal values may be shown once. Values without a mark were called inactive. Results filed as inconclusive are left out. Calls of active or inactive are those of the source. Unless noted, calls follow the shape of the dose curve; as a rule, active = well fitted curve in the direction sought with a large enough effect in the repeat runs; inconclusive = weak or mixed curves; inactive = no such curve, though single readings can be large; an effect the other way counts as inactive or inconclusive.
% is scaled to controls: 0 for no effect and ±100 for the full control effect.

Sequence of Acetylcholinesterase (Homo sapiens) (P22303 whole entry, looked up): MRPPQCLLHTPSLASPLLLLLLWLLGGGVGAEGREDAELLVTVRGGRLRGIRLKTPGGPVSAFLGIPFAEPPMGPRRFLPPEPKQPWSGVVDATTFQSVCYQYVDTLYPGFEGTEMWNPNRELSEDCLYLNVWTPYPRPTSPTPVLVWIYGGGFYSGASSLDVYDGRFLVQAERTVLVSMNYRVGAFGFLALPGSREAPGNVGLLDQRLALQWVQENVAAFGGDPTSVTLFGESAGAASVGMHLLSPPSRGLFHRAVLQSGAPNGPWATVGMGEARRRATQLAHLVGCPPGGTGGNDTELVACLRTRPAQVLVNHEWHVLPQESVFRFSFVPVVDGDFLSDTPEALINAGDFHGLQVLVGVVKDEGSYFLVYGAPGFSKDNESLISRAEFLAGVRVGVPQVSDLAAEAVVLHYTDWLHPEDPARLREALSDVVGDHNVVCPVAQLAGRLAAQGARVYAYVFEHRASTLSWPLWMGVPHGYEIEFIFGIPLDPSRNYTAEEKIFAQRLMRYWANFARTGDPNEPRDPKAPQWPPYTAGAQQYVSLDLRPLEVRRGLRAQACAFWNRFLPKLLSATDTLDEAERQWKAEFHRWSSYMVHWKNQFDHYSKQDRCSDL

As to `Oc1c(I)cc(I)cc1I`, the Potency entry in test [1], in test [3], in test [4], in [7], in test [9] and in test [10] was “inactive” throughout. For the same compound, the Potency entry in [11] and in test [12] was “inactive” in each case. The activity change, positive = activation in test [2] was -24.5%. For the same compound, the result in test [5], in test [6] and in test [8] was inactive.

For `CCOC(=O)C(O)(c1ccc(Cl)cc1)c1ccc(Cl)cc1`, the Potency is 4.37 µM (active) and 30.6 µM (active) with Aromatase (Homo sapiens); 24.6 µM (active) in [13]; 30.9 µM (active) and 30.6 µM (active) in test [14]. The Potency result in [3], in test [4], in [9], in test [10], in [11] and in test [12] was “inactive” in each case. The compound was called inactive in test [5] and in test [6].

On to `c1ccc2c(c1)Sc1ccccc1N2CC1CN2CCC1CC2` (configuration not stated), for which the Potency entry in [13], in test [1], in test [3], in test [4], in test [9] and in test [10] was “inactive” each time. In addition, the Potency result in test [11] and in test [12] was “inactive” in each case. Also, the Potency in test [14] is 29.8 µM (active). Also, the activity change, positive = activation in test [2] is -49.8% [at 42.5 µM]. Also, the outcome in test [5], in [6] and in [8] was inactive.

`OCC(c1ccc(Cl)cc1)c1ccc(Cl)cc1`: the Potency with Aromatase (Homo sapiens) is 30.6 µM (active); in test [14], 43.3 µM (active). For the same compound, the Potency entry in test [13], in [3], in test [4], in test [9], in test [10] and in [11] was “inactive” throughout. In test [12], the Potency result is “inactive”. Moreover, the compound was classed as inactive in test [5], in [6] and in test [8].

For the compound `Cc1ccc2nc3sc(=O)sc3nc2c1`, the activity, negative = inhibition in test [14] was 10.1% [at 19 µM]; in test [9], -0.0538% [at 23.6 µM]. In addition, the results for the cytotoxicity in test [3] and in test [4] were -0.433% [at 15.8 µM] and 0.753% [at 15.8 µM], respectively. The activity change, negative = inhibition in test [5] was -12.7% [at 19 µM]; in [10], 0% [at 23.6 µM]; in test [11] it was 1.71% [at 23.8 µM]; in [12], -0.324% [at 23.6 µM]. The activity change in test [6] is 2.66% [at 18.9 µM]. The caspase activation in test [7] was 0.305% [at 19 µM]. In addition, the caspase-3/7 activation in [8] was -0.994% [at 19 µM].

`CCN(CC)C(=O)Cl`: the Potency result in [1], in test [3], in test [4], in test [7], in test [9] and in [10] was “inactive” throughout. For the same compound, the Potency result in test [11] and in [12] was “inactive” in each case. Also, the activity change, positive = activation in [2] is -1.51%. Moreover, the compound was called inactive in [5], in test [6] and in test [8].

With `Nc1ccc(Cl)cc1[N+](=O)[O-]`, the Potency result (in the test with Aromatase (Homo sapiens); in [14]; in test [1]; in test [9]; in [10]; in test [11]) was “inactive” throughout. Besides, the Potency entry in test [12] was “inactive”.

With `O=C1C(I)=CC(=C(c2cc(I)c(O)c(I)c2)c2ccccc2C(=O)O)C=C1I`, the Potency result (in the test with Aromatase (Homo sapiens); in test [13]; in test [14]; in test [3]; in test [4]; in [7]) was “inactive” each time. Besides, the Potency entry in [9], in test [11] and in test [12] was “inactive” in each case. Further, the compound was classed as inactive in test [5], in test [6] and in test [8]. The Potency in test [10] is 34.7 µM (active).

In the case of `OC(Cc1ccccc1Cl)(Cn1[nH]cnc1=S)C1(Cl)CC1` (configuration not stated), the Potency result in test [14], in [3], in test [4], in [7], in test [9] and in test [10] was “inactive” each time. In addition, the Potency entry in test [11] and in [12] was “inactive” throughout. For the same compound, the compound was classed as inactive in test [5], in test [6] and in test [8].

The values above are taken from PubChem BioAssay (Tox21).
